Bioassay records: PubChem, several laboratories
Shown are actives, neighbours in structure and some others; about 1% of the full set was active somewhere.
HSV augment = enhancers of HSV replication in host cells, fold increase, host cell viability. maximum fold increase. HSV replication augmentation in cells. actives 0.005% (n = 220,000); in the data active = maximum fold increase above about 1.5; tested in PC3 cells
Efflux pump mplx = inhibitors of Candida efflux pumps in yeast, primary screen, S. cerevisiae, Nile Red, multiplex. S. cerevisiae Candida pump triplex. inhibition, % at 10 µM. actives 0.44% (n = 330,000). AID 485275, 2010;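 active = plate passing quality check with inhibition over a set limit, or well fluorescence over plate mean plus 4 SD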;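 note: Nile Red retained in pooled yeast measured as flow cytometry median fluorescence; higher means more Nile Red kept so more efflux inhibition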
Bfl-1 A1 inh = caspase 3/7 activation in MEF A1-2A-BIM cells, primary screen, A1 inhibitor project, cell-based, luminescence, HTS; actives 0.066% (n = 330,000); caspase activation, % (test concentration not listed); Caspase-Glo 3/7 luminescence, 3 h; percent of clofoctol response, vehicle zero;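 active = over half of replicate activation scores above 10%, or exactly half above 10 with the replicate mean above 10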
TAG inh = inhibitors of triacylglycerol accumulation, primary screen, cell-based, uHTS, fluorescence, H9c2; H9c2 cells, Nile Red lipid (TAG) fluorescence; cells loaded with 200 µM oleic acid; inhibition, % at 12.5 µM; actives 0.66% (n = 230,000); AID 651582, 2012;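 active = pattern-corrected inhibition of lipid staining of at least 50% with the nuclear-stain viability signal not falling by more than 50%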
GC-A act = GC-A stimulated cGMP production enhancers – HEK293 GC-A cells, cGMP TR-FRET, EC30 ANP, primary screen. Atrial natriuretic peptide receptor 1 (Homo sapiens), P16066. 0% at EC30 ANP, 100% saturating ANP. activation, % at 10 µM. actives 0.14% (n = 370,000). AID 1671463, 2021; in the data active = activation above about 40%
Target sequence (P16066 whole entry, looked up): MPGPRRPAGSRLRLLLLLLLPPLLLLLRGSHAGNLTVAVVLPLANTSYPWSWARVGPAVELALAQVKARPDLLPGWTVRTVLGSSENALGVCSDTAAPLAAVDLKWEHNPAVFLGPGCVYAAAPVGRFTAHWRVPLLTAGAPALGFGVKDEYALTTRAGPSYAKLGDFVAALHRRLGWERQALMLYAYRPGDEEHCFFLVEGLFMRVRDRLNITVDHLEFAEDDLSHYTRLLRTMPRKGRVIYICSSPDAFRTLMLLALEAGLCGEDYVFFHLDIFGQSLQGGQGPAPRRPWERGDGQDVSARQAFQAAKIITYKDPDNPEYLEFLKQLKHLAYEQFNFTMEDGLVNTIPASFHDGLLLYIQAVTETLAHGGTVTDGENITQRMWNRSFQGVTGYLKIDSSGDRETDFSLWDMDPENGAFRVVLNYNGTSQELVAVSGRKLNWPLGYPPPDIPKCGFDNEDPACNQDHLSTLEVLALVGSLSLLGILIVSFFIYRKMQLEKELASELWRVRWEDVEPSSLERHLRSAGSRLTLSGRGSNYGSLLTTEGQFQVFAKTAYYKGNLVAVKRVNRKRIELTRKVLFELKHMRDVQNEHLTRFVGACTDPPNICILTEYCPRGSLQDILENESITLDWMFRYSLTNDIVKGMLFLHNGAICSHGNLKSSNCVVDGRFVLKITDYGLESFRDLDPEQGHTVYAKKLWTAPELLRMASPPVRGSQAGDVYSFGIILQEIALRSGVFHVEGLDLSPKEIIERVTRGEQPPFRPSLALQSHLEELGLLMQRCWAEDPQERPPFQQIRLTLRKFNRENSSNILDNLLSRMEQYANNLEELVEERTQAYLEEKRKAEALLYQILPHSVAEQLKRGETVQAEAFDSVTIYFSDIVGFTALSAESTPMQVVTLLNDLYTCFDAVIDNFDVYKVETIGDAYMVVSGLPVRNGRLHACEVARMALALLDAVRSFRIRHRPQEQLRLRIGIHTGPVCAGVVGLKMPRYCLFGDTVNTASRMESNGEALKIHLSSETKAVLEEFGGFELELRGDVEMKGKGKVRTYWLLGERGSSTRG
GC-B act = human GC-B receptor activators, primary screen, HEK293 GC-B cells, cGMP TR-FRET, EC30 CNP | Atrial natriuretic peptide receptor 2 (Homo sapiens), P20594 | 0% at EC30 CNP, 100% saturating CNP | activation, % at 10 µM | actives 0.11% (n = 370,000);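 active = activation at 10 µM reaching about 35% in either raw or pattern-adjusted values, limit read from the data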
Yeast cmpd fluor = flagged as fluorescent in efflux inhibitor counter-screen; AID 588517; shares compounds with Efflux pump mplx; S. cerevisiae AD/pABC3, compound fluorescence, flow cytometry; actives 4% (n = 1,700); fluorescence ratio to DMSO, % at 10 µM;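 active = fluorescence ratio to DMSO above its plate's cutoff, the plate mean ratio plus 5 SD, cut at about 210% in these data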;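 note: unstained yeast with no Nile Red so the signal is compound autofluorescence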
CaMdr1 efflux inh = inhibitors of Candida albicans Mdr1 efflux, confirmation, flow cytometry, singleplex, Cherry Pick1 set; shares compounds with Efflux pump mplx; S. cerevisiae AD/CaMDR1, Nile Red efflux; inhibition, % at 10 µM; actives 1% (n = 1,700); AID 588518, 2011; in the data active = inhibition above about 26%;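 note: higher means more Nile Red retained so more efflux inhibition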
CaCdr2 efflux inh = inhibitors of Candida albicans Cdr2 efflux pump, confirmation, S. cerevisiae AD/CaCDR2, flow cytometry, cherry pick 1, singleplex | actives 4% (n = 1,700) | AID 588520, 2011 | Nile Red retention ratio vs DMSO, % at 10 µM | Nile Red retention | shares compounds with Efflux pump mplx; in the data active = Nile Red retention ratio vs DMSO above about 190%;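 note: higher ratio means more blocking of Cdr2 efflux of the dye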
CaCdr1 efflux inh = inhibitors of Candida albicans Cdr1 efflux pump, confirmation, S. cerevisiae AD/CaCDR1, flow cytometry, cherry pick 1, singleplex. Nile Red efflux. AID 588522, 2011. shares compounds with Efflux pump mplx. actives 1% (n = 1,700). inhibition, % at 10 µM;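 active = inhibition above the screen-wide mean plus twice its standard deviation, cut at about 32% in these data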
Large screens that a line does not name were inactive (follow-up assays come after a bar, where shown).

O=C(CCS(=O)(=O)c1ccccc1F)Nc1ccc(N2CCN(Cc3ccccc3)CC2)cc1	Efflux pump mplx 1.9 (no result: HSV augment) | Yeast cmpd fluor inactive | CaMdr1 efflux inh inactive | CaCdr2 efflux inh inactive | CaCdr1 efflux inh inactive
Cc1ccc(CN2CCCCC(NC(=O)Nc3cccc(F)c3)C2=O)cc1 (centres undefined)	none (no result: HSV augment, Efflux pump mplx, Bfl-1 A1 inh, TAG inh)
O=C(COc1ccccc1F)Nc1nnc(-c2ccncc2)s1	none
CCc1ccc(C2C(C(=O)O)c3ccccc3C(=O)N2C)cc1 (centres undefined)	Efflux pump mplx 1.9 (no result: TAG inh) | Yeast cmpd fluor inactive | CaMdr1 efflux inh inactive | CaCdr2 efflux inh inactive | CaCdr1 efflux inh inactive
Cc1cc(NCc2ccccc2)n2ncc(-c3ccccc3)c2n1	none (no result: HSV augment, TAG inh)
Cc1[nH]c2ccc(C(=O)NCCN3CCOCC3)cc2c1C	Efflux pump mplx 1.4 (no result: HSV augment, TAG inh) | Yeast cmpd fluor inactive | CaMdr1 efflux inh inactive | CaCdr2 efflux inh inactive | CaCdr1 efflux inh inactive
CC(=O)N1CCN(c2ccc(NC(=S)NC(=O)c3ccccc3)cc2)CC1	Efflux pump mplx 5.8 (no result: TAG inh) | Yeast cmpd fluor inactive | CaMdr1 efflux inh inactive | CaCdr2 efflux inh inactive | CaCdr1 efflux inh inactive
COc1ccc(-n2c(Cc3cccn3C)nnc2SCC(=O)Nc2ccccc2F)cc1	none | Yeast cmpd fluor inactive | CaMdr1 efflux inh inactive | CaCdr2 efflux inh inactive | CaCdr1 efflux inh inactive
N#C/C(=C\c1ccco1)C(=O)Nc1cccc2ncccc12	HSV augment inconclusive (no result: TAG inh) | Yeast cmpd fluor inactive | CaMdr1 efflux inh inactive | CaCdr2 efflux inh inactive | CaCdr1 efflux inh inactive
COc1ccc2[nH]c3c(=O)n(/N=C/[C@H]4C(C)C=C(C)CC4C)c(=O)[nH]c3c2c1 (some centres undefined)	Bfl-1 A1 inh inconclusive (no result: TAG inh)
CC/C(O)=C(\C#N)c1nnc2n1CCCCC2	Efflux pump mplx 6.7 (no result: TAG inh) | Yeast cmpd fluor inactive | CaMdr1 efflux inh inactive | CaCdr2 efflux inh inactive | CaCdr1 efflux inh inactive
Cc1cc(C)c(S(=O)(=O)N2CCc3ccccc32)c(C)c1	Efflux pump mplx 0.9 (no result: HSV augment, TAG inh) | Yeast cmpd fluor inactive | CaMdr1 efflux inh inactive | CaCdr2 efflux inh inactive | CaCdr1 efflux inh inactive
Cc1ccc2c(c1)C(=O)N1[C@H]3c4cc(Cl)ccc4OC[C@@H]3[C@H](c3ccccc3)[C@]1(C)C(=O)N2	none (no result: HSV augment) | Yeast cmpd fluor inactive | CaMdr1 efflux inh inactive | CaCdr2 efflux inh inactive | CaCdr1 efflux inh inactive
Cc1c(OC(C)C(=O)NCc2ccccn2)ccc2c3c(c(=O)oc12)CCCC3 (centres undefined)	Efflux pump mplx 1.8 (no result: HSV augment, TAG inh) | Yeast cmpd fluor inactive | CaMdr1 efflux inh inactive | CaCdr2 efflux inh inactive | CaCdr1 efflux inh inactive
O=C(COc1ccc(Br)cc1F)Nc1nnc(C2CC2)s1	none (no result: HSV augment) | Yeast cmpd fluor inactive | CaMdr1 efflux inh inactive | CaCdr2 efflux inh inactive | CaCdr1 efflux inh inactive
COCCN1C(=O)C2=C(C1=O)C1N(C)c3ccccc3[C@@]13C[C@@H](CO)N(C(=O)CCC(=O)OC)C3=N2 (some centres undefined)	none (no result: HSV augment, Efflux pump mplx, Bfl-1 A1 inh, TAG inh)
O=C(CN1CCN(c2ccccn2)CC1)Nc1ccccc1C(=O)Nc1ccccc1	none (no result: HSV augment)
CCCCCCCCN1C(=O)[C@@H](CC(=O)NCCCOC)C[C@@]2(C(=O)OC)C1=C[C@H](COCc1ccccc1)O[C@@H]2C	none (no result: HSV augment, Efflux pump mplx, Bfl-1 A1 inh, TAG inh)
